# Reference: PubChem BioAssay (NCI)
# The panel holds about 83,000 compounds, 20% with a hit somewhere; the sample as a whole holds those more often.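 48-hour exposure, single concentration, 96-well plates; percent growth endpoint where 0 means no net growth. Active: below 10.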 Values without a mark were called inactive. Active and inactive are the calls of the source.
# Legend:
# Test in all cases: NCI-60 one-dose screen, 48 h (100 = growth as untreated, 0 = no growth, -100 = all killed)
# Conditions in all cases: 10 µM unless noted
# DU-145 prostate = system: DU-145 prostate
# K-562 leukemia = system: K-562 leukemia
# MALME-3M melanoma = system: MALME-3M melanoma
# MDA-MB-231 breast = system: MDA-MB-231 breast
# RXF 393 renal = system: RXF 393 renal
# SF-268 CNS = system: SF-268 CNS
# SF-295 CNS = system: SF-295 CNS
# SF-539 CNS = system: SF-539 CNS
# UACC-257 melanoma = system: UACC-257 melanoma
# M14 melanoma = system: M14 melanoma
SMILES,growth (DU-145 prostate),growth (K-562 leukemia),growth (MALME-3M melanoma),growth (MDA-MB-231 breast),growth (RXF 393 renal),growth (SF-268 CNS),growth (SF-295 CNS),growth (SF-539 CNS),growth (UACC-257 melanoma),growth (M14 melanoma)
CC(C)[C@@H]1CC[C@]2(C(=O)NCCCCN=C(N)N)CC[C@]3(C)[C@H](CC[C@@H]4[C@@]5(C)CCC(=O)C(C)(C)[C@@H]5CC[C@]43C)[C@@H]12,81.3%,24.6%,19%,74.3%,93.8%,54.8%,102%,69.5%,71.1%,71.2%
CC1=C(C)C(=O)OC([C@](C)(O)[C@]2(O)CC[C@@]3(O)[C@@H]4C[C@H]5O[C@]56CC=CC(=O)[C@]6(C)[C@H]4CC[C@]23COC(=O)c2ccc(C)o2)C1 (stereo not given in full),-92.1% (active),1.46% (active),-85% (active),-54.8% (active),-88.8% (active),-55.8% (active),-24.5% (active),-91.2% (active),-58.7% (active),-0.794% (active)
COc1ccc(CCN2CCCn3c2nc2ccccc2c3=O)cc1,16.4%,13.1%,59.8%,42.5%,-0.0509% (active),56.9%,20.4%,-16.3% (active),81.3%,21.4%
Nc1nc2ccc(-c3nc4ccc5[nH]ncc5c4c4c3CCC4)cc2s1,16.5%,19.4%,-2.7% (active),42.2%,-21.9% (active),37.7%,13.6%,3.96% (active),36.9%,29.1%
NS(=O)(=O)c1ccc(-n2ncc3c(=O)[nH]c(CN4CCN(c5cc6c(cc5F)c(=O)c(C(=O)O)cn6C5CC5)CC4)nc32)cc1,110%,95.8%,105%,85.8%,98.2%,91.6%,91.8%,97%,105%,92.9%
CCOC(=O)c1cnc2ccc(Br)cc2c1Nc1cccc(S(=O)(=O)NC)c1,103%,100%,99.1%,95.4%,99.5%,94.9%,94.2%,98.2%,114%,114%
Cc1ccc2cnc(N)c(C#Cc3cncc(C(=O)Nc4ccc(CN5CCN(C)CC5)c(C(F)(F)F)c4)c3)c2c1,-95.8% (active),-50.5% (active),-83.4% (active),-94.8% (active),-93% (active),-69% (active),-87.2% (active),-99.2% (active),-64.7% (active),-62.2% (active)
CC1(C)CC(C(=O)OCCCCCCCCCCC[P+](c2ccccc2)(c2ccccc2)c2ccccc2)C(C)(C)N1O (stereo not given),-85.3% (active),-76.3% (active),-68.3% (active),-70.2% (active),-68.8% (active),-92.9% (active),-71.3% (active),-93.1% (active),-77.1% (active),-13.2% (active)
COc1ccc(-c2cc(-c3cccnc3)nc3sc4c(=O)n(-c5ccc(C)cc5)cnc4c23)cc1OC,101%,111%,102%,90.1%,98.5%,100%,101%,89.4%,104%,99%
Cc1cc(Cl)ccc1Nc1nc(C(F)(F)F)ccc1C(=O)N/N=C/c1ccc(F)cc1,35.2%,5.33% (active),6.12% (active),-9.74% (active),17.8%,19.6%,17.4%,24.6%,8.52% (active),2.84% (active)
O=C1C2CC=CCC2C(=O)N1CNc1ccc(Cl)cc1 (stereo not given),106%,84.6%,87.6%,92.8%,92%,96.9%,106%,86.5%,101%,94.2%
CN1CCN(Cc2ccc(NC(=O)c3cncc(C#Cc4cnc(N)c5cccnc45)c3)cc2C(F)(F)F)CC1,24.6%,1.39% (active),-56.8% (active),-20% (active),-18.2% (active),26.3%,12.7%,-28.3% (active),18.8%,-18.8% (active)
COc1ccc(S(=O)(=O)NCCNc2nccc(-c3c(-c4cccc([N+](=O)[O-])c4)nc4sccn34)n2)cc1,80%,76.1%,111%,82.9%,78%,66.4%,90.6%,99.3%,106%,102%
